Records with an inconclusive call do not appear. The source made the active and inactive calls. Calls follow the shape of the dose curve; as a rule, active = well fitted inhibition curve with a large enough effect; inconclusive = small, poorly fitted or top-dose-only effect; inactive = flat fitted curve, though single readings scatter.

Experiment in all cases: qHTS profiling for inhibitors of Plasmodium falciparum proliferation (AID 504749); also: nearly all actives have a fitted effect of over 60% in size
Conditions in all cases: P. falciparum in erythrocytes, SYBR Green DNA, 72 h; series mostly up to 28.7 µM

The test system of one assay is AA1029. The gist of the method:
(§1)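 SYBR Green fluorescence of parasite DNA, read after lysis and overnight dark incubation, measured growth over 72 h in erythrocyte culture at 0.3% parasitemia and 2.5% hematocrit. Data normalised to DMSO and 0.29 uM artemisinin, with plate-drift correction.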

For another assay, the system named is ATS95. The gist of the method: as §1
For another assay, the system named is C2A. Summed up:
as §1

The test system of a further assay is CP211. Summed up:
as §1

In another assay the test system is CP217. The gist of the method:
as §1

In the next assay the test system is CP250. Summed up: as §1
The subject of a further assay is CP252. Summed up: as §1
The test system of the next assay is CP256. The gist of the method: as §1
For another assay, the system named is CP260. Summed up: as §1
In the next assay the test system is CP335. The gist of the method: as §1
The subject of the next assay is DIV14. Summed up:
as §1

For a further assay, the system named is DIV17. Summed up:
as §1

The test system of the next assay is ECU. Summed up:
as §1

The next assay deals with ICS. The gist of the method:
as §1

For a further assay, the system named is N140. The gist of the method:
as §1

The next assay deals with P93_24. The gist of the method:
as §1

For the next assay, the system named is PAD. Summed up: as §1
A further assay concerns PC26. Summed up:
as §1

A further assay concerns SC27B. Summed up:
as §1

The test system of the next assay is TAB165. The gist of the method:
as §1
Potency is read from the fitted curve at half-maximal effect.

As to `CO[C@H]1/C=C/O[C@@]2(C)Oc3c(C)c(O)c4c(O)c(c5c(c4c3C2=O)NC2(CCN(CC(C)C)CC2)N=5)=NC(=O)/C(C)=C\C=C\[C@H](C)[C@H](O)[C@@H](C)[C@@H](O)[C@@H](C)[C@H](OC(C)=O)[C@@H]1C`, the Potency is 11.2 µM (active) with AA1029; 8.91 µM (active) in the assay with ATS95; 8.91 µM (active) in the assay on C2A; 8.91 µM (active) with CP217; 7.08 µM (active) in the assay with CP250; 8.91 µM (active) in the assay with CP252. Also, the Potency was 8.91 µM (active) with CP256; 8.91 µM (active) with CP260; 13.5 µM (active) in the assay with CP335; 8.49 µM (active) in the assay on DIV14; 10.7 µM (active) with DIV17; 7.94 µM (active) with ECU. Also, the Potency with ICS is 8.91 µM (active); in the assay on N140, 8.91 µM (active); with P93_24 it was 6.31 µM (active); in the assay on PAD it was 10 µM (active); in the assay with PC26, 10.7 µM (active); in the assay with SC27B it was 8.91 µM (active). Besides, in the assay on TAB165, the Potency is 7.94 µM (active). For the same compound, the Potency entry with CP211 was “inactive”.

Take `CN1[C@H]2CC(OC(=O)[C@H](CO)c3ccccc3)C[C@H]1[C@H]1O[C@H]12` (stereo not given in full): the Potency entry in the assay with AA1029, in the assay on ATS95, in the assay with C2A, in the assay on CP211, with CP217 and in the assay with CP250 was “inactive” throughout. For the same compound, the Potency result in the assay with CP252, in the assay with CP256, in the assay with CP260, in the assay on CP335, with DIV14 and in the assay on DIV17 was “inactive” in each case. Further, the Potency entry in the assay with ECU, with ICS, with N140, with P93_24, in the assay on PAD and in the assay with PC26 was “inactive” throughout. In addition, the Potency entry in the assay with SC27B and with TAB165 was “inactive” each time.

The values are drawn from PubChem BioAssay (NCATS).
